Experimental data as given in PubChem BioAssay (Tox21).
Results filed as inconclusive are left out. Active and inactive are the calls of the source. Unless noted, calls come from the whole dose curve; as a rule, active = well fitted curve in the direction sought with a large enough effect in the repeat runs; inconclusive = weak or mixed curves; inactive = no such curve, though single readings can be large; an effect the other way counts as inactive or inconclusive.

Key:
[1] = biological target: Estrogen receptor (Homo sapiens) (UniProt P03372); experiment: qHTS assay to identify small molecule antagonists of the estrogen receptor alpha (ER-alpha) signaling pathway using the BG1 cell line in the presence of 0.1 nM 17-beta-estradiol (AID 1259244); note: nearly all actives have a fitted effect of over 50% in size; note: potency is the fitted concentration of half-maximal effect
How it was run: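 Estradiol at 0.1 nM (final) stimulates the endogenous ER-alpha of VM7Luc4E2 cells carrying an ERE-driven luciferase; compounds are co-incubated 22 h at 37C and luciferase output quantified by luminescence.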

[2] = qHTS assay to identify small molecule HDAC inhibitors - cell viability counter screen (AID 1259365); note: series mostly up to about 92 µM; nearly all actives have a fitted effect of over 50% in size
How it was run: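 Following a 2hr exposure of overnight-plated wild-type HCT-116 cells to DMSO-delivered compounds, CellTiter-Glo was added and luminescence recorded after 30min at room temperature.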

[3] = qHTS assay to identify small molecule agonists of the sonic hedgehog signaling (Shh) pathway - cell viability counter screen (AID 1259366); note: nearly all actives have a fitted effect of over 50% in size; note: potency is the fitted concentration of half-maximal effect
How it was run: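 After a 4hr attachment at 37C, NIH/3T3 cells bearing an integrated Gli1-driven luciferase reporter were dosed with compounds. Treatment lasted 24hr, with the final hour including CellTiter-Fluor for a fluorescence viability measurement.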

[4] = qHTS assay to identify small molecule antagonists of the sonic hedgehog signaling (Shh) pathway - cell viability counter screen (AID 1259367); note: nearly all actives have a fitted effect of over 55% in size; note: potency is the fitted concentration of half-maximal effect
How it was run: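 Seed 3T3 Gli1-Luc cells at 2,000 per well; incubate 4 hr; add compound in DMSO, then conditioned medium; incubate at 37C with 5% CO2; add CellTiter-Fluor after 23 hr; read fluorescence 1 hr later.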

[5] = qHTS assay to identify small molecule agonists of the sonic hedgehog signaling (Shh) pathway (AID 1259368; calls by dose curve;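 note: NIH/3T3-derived 3T3Gli1-Luc cells carrying a stable Gli1-driven firefly luciferase reporter; series mostly up to about 92 µM; nearly all actives have a fitted effect of over 15% in size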)
How it was run: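 A Gli1 transcriptional response element controlled firefly luciferase in 3T3Gli1-Luc cells. Compounds and a positive control were added 4 hr after plating, and cells were incubated a further 24 hr at 37 C before luminescence detection.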

[6] = qHTS assay to identify small molecule antagonists of the sonic hedgehog signaling (Shh) pathway (AID 1259369; calls by dose curve; note: nearly all actives have a fitted effect of over 45% in size; note: potency is the fitted concentration of half-maximal effect)
How it was run: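 For antagonist detection, the reporter line received test compounds together with conditioned medium, incubated 24hr at 37 C, 5% CO2, then luminescence was recorded following 30min room-temperature luciferase reagent incubation.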

[7] = biological target: Estrogen receptor beta (Homo sapiens) (UniProt Q92731); experiment: qHTS assay to identify small molecule agonists of the estrogen receptor beta (ER-beta) signaling pathway (AID 1259377; active = well fitted activation curve with a large enough effect in the signal ratio in the repeat runs, not every such curve was filed as active; the % refers to the signal ratio; note: potency is the fitted concentration of half-maximal effect)
How it was run: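 In HEK293T cells bearing a UAS-beta-lactamase reporter under ER-beta control, DMSO-delivered compounds were incubated for 16 hr at 37C. Activity was detected as fluorescence 2 hours after LiveBLAzer B/G FRET substrate addition.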

[8] = biological target: Estrogen receptor beta (Homo sapiens) (UniProt Q92731); experiment: qHTS assay to identify small molecule antagonists of the estrogen receptor beta (ER-beta) signaling pathway (AID 1259378; active = well fitted inhibition curve with a large enough effect in the signal ratio in the repeat runs, not every such curve was filed as active; the % refers to the signal ratio; note: potency is the fitted concentration of half-maximal effect)
How it was run: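 ER-beta-UAS-bla HEK293T cells in 2% charcoal-stripped FBS medium treated with compound plus 1nM final 17-beta-estradiol for 16 hr at 37C. Beta-lactamase reporter read by FRET substrate fluorescence after 2 hours at room temperature.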

[9] = qHTS assay to identify small molecule agonists of the androgen receptor (AR) signaling pathway in the presence of an antagonist - cell viability counter screen (AID 1259379);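 note: MDA-kb2 human breast cancer cells carrying an MMTV luciferase reporter; series mostly up to about 92 µM; nearly all actives have a fitted effect of over 25% in size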
How it was run: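 Seed MDA-kb2 at 3,000 cells/well; incubate 5 hr, 37C, 0% CO2. Add nilutamide to 3.0uM final, then pin compounds at 15 concentrations. Incubate 16 hr. Add CellTiter-Fluor at 15 hr, read fluorescence after 1 hr.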

[10] = qHTS assay to identify small molecule agonists of the estrogen receptor beta (ER-beta) signaling pathway - cell viability counter screen (AID 1259380); note: nearly all actives have a fitted effect of over 30% in size; note: potency is the fitted concentration of half-maximal effect
How it was run: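 CellTiter-Glo read, 30 min RT, same wells as bla assay; cells ER-beta-UAS-bla HEK293T; 16 hr compound, 37C; medium 2% charcoal-stripped FBS.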

[11] = biological target: Estrogen receptor (Homo sapiens) (UniProt P03372); experiment: qHTS assay to identify small molecule agonists of the estrogen receptor alpha (ER-alpha) signaling pathway in the presence of an antagonist (AID 1259383; calls by dose curve; note: nearly all actives have a fitted effect of over 15% in size; note: potency is the fitted concentration of half-maximal effect; for activation: top concentration of the series differs between compounds)
How it was run: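 Stably transfected VM7Luc4E2 reporter cells, kept 5 days in charcoal-stripped serum, received ICI-182,780 at 10.0nM final before compound addition. Following 22hr incubation at 37C and 5% CO2, luciferase signal was read by luminescence.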

[12] = biological target: Thyrotropin receptor (Homo sapiens) (UniProt P16473); experiment: qHTS assay to identify small molecule antagonists of the thyroid stimulating hormone receptor (TSHR) signaling pathway (AID 1259385; calls by dose curve; note: nearly all actives have a fitted effect of over 20% in size)
How it was run: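 TSHR-HEK293 cells (800/well) plated 18 h, then compounds with Ro20-1724 and TSH at 1.5 ng/mL final, 30 min at room temperature. cAMP quantified by HTRF (cAMP-d2/anti-cAMP-cryptate, 1 h); 15 concentrations in triplicate.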

[13] = qHTS assay to identify small molecule agonists of the estrogen receptor alpha (ER-alpha) signaling pathway in the presence of an antagonist - cell viability counter screen (AID 1259386);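 note: cells exposed to compounds for 22 h at 37 °C before the viability read; nearly all actives have a fitted effect of over 30% in size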; note: potency is the fitted concentration of half-maximal effect
How it was run: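 Viability counter screen using VM7Luc4E2 (full-length ER-alpha, four ERE-luciferase). The cells were treated with compounds alongside ICI-182,780 10.0nM for 22hr, and live-cell protease fluorescence was quantified with CellTiter-Fluor.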

[14] = biological target: Progesterone receptor (Homo sapiens) (UniProt P06401); experiment: qHTS assay to identify small molecule agonists of the progesterone receptor (PR) signaling pathway (AID 1346784; calls by dose curve; note: nearly all actives have a fitted effect of over 30% in size)
How it was run: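 Using charcoal-stripped serum (2%) to limit endogenous steroids, PR-UAS-bla HEK 293T cells received compounds for 16 hr at 37C after 6 hr plating; beta-lactamase FRET fluorescence was recorded following 2 hr substrate loading at room temperature.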

[15] = biological target: Progesterone receptor (Homo sapiens) (UniProt P06401); experiment: qHTS assay to identify small molecule antagonists of the progesterone receptor (PR) signaling pathway (AID 1346795; active = well fitted inhibition curve with a large enough effect in the signal ratio in the repeat runs, not every such curve was filed as active; the % refers to the signal ratio)
How it was run: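 Inhibition of R5020-induced (1 nM final) beta-lactamase reporter signal in PR-UAS-bla HEK293T cells was scored by FRET fluorescence after overnight (16 hr) compound treatment.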

[16] = biological target: Androgen receptor (Homo sapiens) (UniProt P10275); experiment: qHTS assay to identify small molecule agonists of the androgen receptor (AR) signaling pathway in the presence of an antagonist (AID 1259381; calls by dose curve; note: nearly all actives have a fitted effect of over 15% in size)
How it was run: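 Test compounds at 15 concentrations were incubated for 16hr with MDA-kb2 reporter cells in presence of 3.0uM nilutamide (final). Signal: ONE-Glo luciferase luminescence.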

[17] = qHTS assay to identify small molecule antagonists of the estrogen receptor beta (ER-beta) signaling pathway - cell viability counter screen (AID 1259382); note: series mostly up to about 92 µM; nearly all actives have a fitted effect of over 55% in size
How it was run: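 In this multiplexed counter screen, cells were seeded at 2,000 per well in medium with 2% charcoal-stripped FBS and incubated 6 hr before compound and 1nM final E2 were added. Sixteen hours later, ATP-based luminescence reported viability.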

[18] = qHTS assay to identify small molecule agonists or antagonists of the thyroid stimulating hormone receptor (TSHR) signaling pathway - wild type cell line counter screen (AID 1259384; calls by dose curve)
How it was run: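 Wild-type Hek293 cells, 800/well, 18 h at 37C, then compound with Ro20-1724 for 30 min RT. cAMP by HTRF (cAMP-d2/anti-cAMP cryptate), 1 h RT, fluorescence read. 15 concentrations, triplicates.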

[19] = qHTS assay to identify small molecule HDAC inhibitors (AID 1259364);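 note: wild-type HCT-116 cells with endogenous class I/II HDAC activity; top concentration of the series differs between compounds; nearly all actives have a fitted effect of over 45% in size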
How it was run: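 Read-out: luminescence of HDAC-Glo I/II reagent, 30 min RT, reflecting class I/II deacetylase activity in whole HCT-116 cells pre-exposed 2 h to DMSO-dissolved compounds.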

Measured: Potency

Chain of Thyrotropin receptor (Homo sapiens) (P16473 whole entry, looked up): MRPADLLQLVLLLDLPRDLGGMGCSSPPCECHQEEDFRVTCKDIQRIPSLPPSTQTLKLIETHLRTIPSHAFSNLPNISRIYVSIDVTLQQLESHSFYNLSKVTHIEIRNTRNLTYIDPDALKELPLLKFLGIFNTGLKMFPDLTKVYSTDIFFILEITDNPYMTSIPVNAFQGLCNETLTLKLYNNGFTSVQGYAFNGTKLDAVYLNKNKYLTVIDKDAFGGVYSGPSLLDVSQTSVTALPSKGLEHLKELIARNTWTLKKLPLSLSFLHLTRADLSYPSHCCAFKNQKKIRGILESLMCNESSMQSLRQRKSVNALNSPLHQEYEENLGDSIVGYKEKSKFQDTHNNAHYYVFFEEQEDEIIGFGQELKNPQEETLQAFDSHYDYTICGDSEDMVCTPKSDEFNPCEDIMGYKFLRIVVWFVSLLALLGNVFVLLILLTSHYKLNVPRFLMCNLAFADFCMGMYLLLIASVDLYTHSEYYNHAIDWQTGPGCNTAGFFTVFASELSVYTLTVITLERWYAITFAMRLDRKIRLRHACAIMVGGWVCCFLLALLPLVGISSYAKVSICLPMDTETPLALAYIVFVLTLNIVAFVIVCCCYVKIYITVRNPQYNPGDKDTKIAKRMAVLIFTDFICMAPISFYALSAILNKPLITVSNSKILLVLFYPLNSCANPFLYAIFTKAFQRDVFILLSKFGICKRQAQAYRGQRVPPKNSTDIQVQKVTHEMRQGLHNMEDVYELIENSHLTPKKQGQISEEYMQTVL
Chain of Estrogen receptor beta (Homo sapiens) (Q92731 whole entry, looked up): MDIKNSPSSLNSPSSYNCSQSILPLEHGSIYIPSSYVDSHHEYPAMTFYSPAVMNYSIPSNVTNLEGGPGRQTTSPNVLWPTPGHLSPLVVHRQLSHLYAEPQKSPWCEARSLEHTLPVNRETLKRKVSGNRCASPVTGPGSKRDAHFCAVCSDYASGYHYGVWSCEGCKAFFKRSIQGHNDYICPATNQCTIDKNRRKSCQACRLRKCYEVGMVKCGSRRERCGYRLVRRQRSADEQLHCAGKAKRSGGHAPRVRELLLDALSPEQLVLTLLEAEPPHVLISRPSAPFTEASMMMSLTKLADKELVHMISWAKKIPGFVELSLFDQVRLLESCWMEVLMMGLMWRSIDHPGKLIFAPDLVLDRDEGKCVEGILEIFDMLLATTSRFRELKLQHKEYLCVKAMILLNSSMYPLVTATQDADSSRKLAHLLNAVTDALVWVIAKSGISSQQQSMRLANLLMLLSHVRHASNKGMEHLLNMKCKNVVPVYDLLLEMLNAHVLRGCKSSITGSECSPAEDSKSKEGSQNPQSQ
Chain of Estrogen receptor (Homo sapiens) (P03372 whole entry, looked up): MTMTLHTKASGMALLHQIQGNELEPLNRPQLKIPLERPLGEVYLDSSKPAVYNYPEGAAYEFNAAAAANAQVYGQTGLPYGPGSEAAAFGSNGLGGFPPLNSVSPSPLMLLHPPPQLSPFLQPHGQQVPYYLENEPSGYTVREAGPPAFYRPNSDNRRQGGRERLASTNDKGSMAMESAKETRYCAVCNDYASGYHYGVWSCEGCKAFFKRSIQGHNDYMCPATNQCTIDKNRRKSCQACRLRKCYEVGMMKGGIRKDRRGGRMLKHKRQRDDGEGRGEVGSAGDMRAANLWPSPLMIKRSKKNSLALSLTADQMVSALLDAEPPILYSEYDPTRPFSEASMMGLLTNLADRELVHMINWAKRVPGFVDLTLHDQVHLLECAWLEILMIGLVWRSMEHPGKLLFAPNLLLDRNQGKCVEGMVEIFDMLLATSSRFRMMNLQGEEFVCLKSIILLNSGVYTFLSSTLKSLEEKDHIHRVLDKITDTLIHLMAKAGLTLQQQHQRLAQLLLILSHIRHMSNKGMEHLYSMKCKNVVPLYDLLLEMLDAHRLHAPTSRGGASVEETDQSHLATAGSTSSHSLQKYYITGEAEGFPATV
Chain of Androgen receptor (Homo sapiens) (P10275 whole entry, looked up): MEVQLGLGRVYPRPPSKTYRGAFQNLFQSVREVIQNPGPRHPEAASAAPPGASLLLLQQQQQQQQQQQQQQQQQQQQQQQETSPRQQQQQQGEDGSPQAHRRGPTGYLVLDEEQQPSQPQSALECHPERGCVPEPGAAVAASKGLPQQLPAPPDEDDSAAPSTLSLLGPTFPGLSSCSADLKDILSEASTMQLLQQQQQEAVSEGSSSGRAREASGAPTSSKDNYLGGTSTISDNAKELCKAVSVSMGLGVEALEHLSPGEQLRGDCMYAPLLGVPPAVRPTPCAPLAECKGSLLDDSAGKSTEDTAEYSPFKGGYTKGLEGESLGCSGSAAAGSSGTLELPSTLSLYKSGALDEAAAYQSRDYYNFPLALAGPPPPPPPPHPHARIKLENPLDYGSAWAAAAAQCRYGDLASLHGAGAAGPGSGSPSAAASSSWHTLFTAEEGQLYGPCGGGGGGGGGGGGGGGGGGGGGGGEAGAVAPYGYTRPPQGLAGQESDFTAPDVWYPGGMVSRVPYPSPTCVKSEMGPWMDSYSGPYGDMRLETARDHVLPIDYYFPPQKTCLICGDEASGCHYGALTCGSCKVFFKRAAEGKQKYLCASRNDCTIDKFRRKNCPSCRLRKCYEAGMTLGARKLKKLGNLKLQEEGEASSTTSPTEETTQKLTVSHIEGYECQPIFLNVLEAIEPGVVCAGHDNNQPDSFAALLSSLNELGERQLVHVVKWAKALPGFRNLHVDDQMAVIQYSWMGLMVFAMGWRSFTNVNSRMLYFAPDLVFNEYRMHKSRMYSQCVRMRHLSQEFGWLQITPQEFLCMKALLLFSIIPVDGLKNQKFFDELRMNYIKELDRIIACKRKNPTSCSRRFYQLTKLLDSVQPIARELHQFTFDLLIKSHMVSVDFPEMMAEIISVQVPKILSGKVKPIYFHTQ
Chain of Progesterone receptor (Homo sapiens) (P06401 whole entry, looked up): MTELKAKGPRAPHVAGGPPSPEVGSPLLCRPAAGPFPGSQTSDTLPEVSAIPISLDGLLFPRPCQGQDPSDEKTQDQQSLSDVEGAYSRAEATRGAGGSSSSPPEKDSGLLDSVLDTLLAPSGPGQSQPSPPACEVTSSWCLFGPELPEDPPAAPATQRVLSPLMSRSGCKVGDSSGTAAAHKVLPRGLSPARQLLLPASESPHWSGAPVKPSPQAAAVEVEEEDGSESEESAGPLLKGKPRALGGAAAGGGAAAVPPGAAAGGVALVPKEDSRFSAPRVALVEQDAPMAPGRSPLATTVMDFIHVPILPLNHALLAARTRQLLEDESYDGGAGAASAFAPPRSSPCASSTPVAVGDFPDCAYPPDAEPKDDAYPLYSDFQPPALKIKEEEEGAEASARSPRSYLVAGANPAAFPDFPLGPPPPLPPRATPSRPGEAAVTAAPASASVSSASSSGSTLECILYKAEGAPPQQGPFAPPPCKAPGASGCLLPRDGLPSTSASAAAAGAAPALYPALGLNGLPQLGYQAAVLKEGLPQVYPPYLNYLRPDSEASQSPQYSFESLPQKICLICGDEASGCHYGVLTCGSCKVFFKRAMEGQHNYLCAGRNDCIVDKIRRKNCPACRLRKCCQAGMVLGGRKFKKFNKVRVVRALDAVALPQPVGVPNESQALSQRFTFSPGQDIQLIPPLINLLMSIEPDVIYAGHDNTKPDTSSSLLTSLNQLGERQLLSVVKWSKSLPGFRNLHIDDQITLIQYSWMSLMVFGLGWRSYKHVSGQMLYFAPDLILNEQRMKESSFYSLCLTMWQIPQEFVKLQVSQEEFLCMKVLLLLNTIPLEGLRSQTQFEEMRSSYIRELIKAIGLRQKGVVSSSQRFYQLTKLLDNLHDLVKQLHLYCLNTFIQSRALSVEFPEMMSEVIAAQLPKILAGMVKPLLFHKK

O=C(O)C(c1ccc(Cl)cc1)c1ccc(Cl)cc1
active: [10] 61.1 µM
not listed: [16] | [17] | [18] | [19]
inactive: all other assays above

NCCCN(CCO)CCO
not listed: [7] | [8] | [19]
inactive: all other assays above

CCOC(=O)C1=NN(c2ccccc2)C(=O)C1
not listed: [7] | [8] | [16] | [18] | [19]
inactive: all other assays above

CCc1nn(C2CCCCC2)c2cc(C3(C#N)CCC(C(=O)O)CC3)ccc12 (stereo not given)
active: [3] 30.6 µM | [4] 27.3 µM | [8] 13.7 µM
not listed: [9] | [10] | [13] | [15] | [16] | [19]
inactive: all other assays above

O=C1CCCCCO1
not listed: [2] | [16]
inactive: all other assays above

O=[N+]([O-])c1cc[n+]([O-])cc1
active: [1] 54.5 µM | [4] 61.1 µM | [6] 30.6 µM | [8] 43.3 µM | [13] 68.6 µM
inactive: [5] | [9] | [16] | [11] | [18]

CCCCOC(O)CC (stereo not given)
not listed: [3] | [4] | [19]
inactive: all other assays above

Oc1ccc(O)c2c(O)cccc12
not listed: [3] | [9] | [14] | [15] | [16] | [18] | [19]
inactive: all other assays above

CCCCCCCCCC=O
not listed: [8] | [10] | [16] | [19]
inactive: all other assays above

O=C(Cl)c1ccc([N+](=O)[O-])cc1
not listed: [2] | [6] | [14] | [15] | [18]
inactive: all other assays above

ClC(Cl)(Cl)c1ccc(C(Cl)(Cl)Cl)cc1
not listed: [2] | [5] | [12] | [16]
inactive: all other assays above

Cc1cc(O)ccc1N
active: [1] 15.4 µM | [3] 27.4 µM | [4] 48.8 µM | [6] 17.3 µM | [10] 48.8 µM
inactive: [2] | [5] | [16] | [11] | [18]

O=C(c1ccc(O)cc1)c1ccc(O)cc1
active: [7] 6.11 µM | [11] 21.7 µM
not listed: [3] | [4] | [5] | [6] | [15] | [18] | [19]
inactive: all other assays above

CC(C)CC=O
not listed: [2] | [3] | [12] | [15] | [16]
inactive: all other assays above

CC(=O)[C@@]1(O)CC[C@H]2[C@@H]3C[C@H](C)C4=CC(=O)CC[C@]4(C)[C@H]3CC[C@@]21C
not listed: [2] | [6] | [14] | [15] | [16]
inactive: all other assays above

Cc1ccc2c(ccc3ccccc32)c1
not listed: [2] | [4] | [8] | [12] | [15] | [16] | [19]
inactive: all other assays above

CCCC(C)C
active: [10] 61.8 µM
not listed: [2] | [14] | [16]
inactive: all other assays above
